From PubChem BioAssay (NCI)
Compounds without any hit were thinned out: in the full panel of roughly 79,000, 15% have a hit. Unmarked numbers belong to inactive results. Active and inactive are the calls of the source. Cut-off read from the data, not from the text of the source: active = growth inhibition above about 70%; inactive = the rest.

What was measured:
[1] = NCI Yeast Anticancer Drug Screen. Data for the rad50 strain (AID 155);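 note: 0% = growth of vehicle-only cultures of the same strain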; conditions: S. cerevisiae rad50 strain growth inhibition, stronger effect = higher value
In short: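 Cells are treated with compound, grown, and their growth is then scored against vehicle-only cultures of the same repair-deficient yeast strain.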

[2] = NCI Yeast Anticancer Drug Screen. Data for the mec2-1 strain (AID 157); conditions: S. cerevisiae mec2-1 strain, stronger effect = higher value
In short: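 Yeast mec2-1 mutant treated with compound. Readout: growth inhibition vs vehicle controls.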

[3] = NCI Yeast Anticancer Drug Screen. Data for the sgs1 mgt1 strain (AID 161);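 note: 0% = growth of cultures given vehicle only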; conditions: S. cerevisiae sgs1 mgt1 strain, stronger effect = higher value
In short: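 Genetically altered yeast, compound exposure, growth inhibition relative to vehicle.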

[4] = NCI Yeast Anticancer Drug Screen. Data for the cln2 rad14 strain (AID 165);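 note: 0% = growth equal to vehicle treated cultures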; conditions: S. cerevisiae cln2 rad14 strain, stronger effect = higher value
In short: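 cln2 rad14 yeast strain; compound exposure; growth inhibition read vs vehicle controls.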

[5] = NCI Yeast Anticancer Drug Screen. Data for the bub3 strain (AID 167); conditions: S. cerevisiae bub3 mutant strain, stronger effect = higher value
In short: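 Part of a panel of yeast mutants defective in DNA damage repair or cell cycle regulation. Each strain is grown with compound, and inhibition is calculated relative to solvent-treated cultures.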

[6] = NCI Yeast Anticancer Drug Screen. Data for the mlh1 rad18 strain (AID 175); conditions: S. cerevisiae mlh1 rad18 strain growth inhibition, stronger effect = higher value
In short: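 Yeast w/ defined DNA-repair lesions; compound exposure; growth vs vehicle controls → % inhibition.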

[7] = at 5.0 µM (retest, dose inferred, filed as 0.5)
[8] = at 50.0 µM (retest, dose inferred, filed as 5.0)

Row | Structure (SMILES) | growth inhibition [1, 7] | growth inhibition [1, 8] | growth inhibition ([1]; at 50.0 µM) | growth inhibition [2, 7] | growth inhibition [2, 8] | growth inhibition ([2]; at 50.0 µM) | growth inhibition [3, 7] | growth inhibition [3, 8] | growth inhibition ([3]; at 50.0 µM) | growth inhibition [4, 7] | growth inhibition [4, 8] | growth inhibition ([4]; at 50.0 µM) | growth inhibition [5, 7] | growth inhibition [5, 8] | growth inhibition ([5]; at 50.0 µM) | growth inhibition [6, 7] | growth inhibition [6, 8] | growth inhibition ([6]; at 50.0 µM)
1 | Clc1ccccc1CN1COc2c(ccc3cccnc23)C1 | 9% | 21% | 69% | 12% | 16% | 32.9% | 7% | 51% | 55.5% | 0% | 44% | 13.3% | 7% | 31% | 26.1% | 19% | 72% (active) | 41.6%
2 | C[C@H](CCC(=O)O)[C@H]1CC[C@H]2[C@@H]3[C@@H](O)C[C@@H]4C[C@H](O)CC[C@]4(C)[C@H]3CC[C@]12C | 14% | 97% (active) | 79.9% (active) | 7% | 96% (active) | 99% (active) | 19% | 99% (active) | 81.3% (active) | -1% | 97% (active) | 76.5% (active) | 21% | 99% (active) | 98.5% (active) | 12% | 99% (active) | 88.7% (active)
3 | CCCCOP(=O)(OCCCC)C(NS(=O)(=O)c1ccccc1)(C(=O)OCC)C(F)(F)F (stereo not given) | 11% | 42% | 99% (active) | 7% | 28% | 99.1% (active) | 3% | 48% | 99% (active) | 16% | 63% | 99.2% (active) | 9% | 47% | 99.2% (active) | 26% | 79% (active) | 99% (active)
4 | N#CSCc1ccc(CSC#N)c(Cl)c1 | 10% | 93% (active) | 59.7% | 0% | 91% (active) | 40.4% | 18% | 91% (active) | 41% | 4% | 88% (active) | 60.8% | 11% | 98% (active) | 39.1% | 4% | 96% (active) | 93.3% (active)
5 | O=C(Cc1ccccc1)c1ccc(O)c(F)c1 | 4% | 79% (active) | 87.3% (active) | 6% | 85% (active) | 77.5% (active) | 6% | 72% (active) | 80.2% (active) | 4% | 68% | 72.4% (active) | 7% | 88% (active) | 82.5% (active) | 7% | 84% (active) | 83.7% (active)
6 | CC(C)(CCBr)[N+](=O)[O-] | -151% | -161% | 0.55% | -47% | -54% | 16% | -61% | -62% | 8.35% | -52% | -68% | 43.9% | -75% | -84% | 5.85% | -225% | -127% | 0.35%
7 | O=C(N/N=C/c1ccccc1)c1ccc([N+](=O)[O-])cc1 | 16% | 15% | 8.6% | -3% | 6% | 7.3% | 22% | 12% | 1.15% | 12% | 19% | -1.35% | 17% | 24% | 14.9% | 15% | 18% | 1.05%
8 | CN(C)c1ccc(/C=N/N=C(\C#N)[S][Sn]([Cl])([c]2ccccc2)[c]2ccccc2)cc1 | 98% (active) | 95% (active) | 97.5% (active) | 98% (active) | 96% (active) | 97.3% (active) | 98% (active) | 96% (active) | 97.5% (active) | 98% (active) | 89% (active) | 95% (active) | 98% (active) | 95% (active) | 97% (active) | 97% (active) | 96% (active) | 97.2% (active)
9 | CCOC(=O)/C(=C\c1ccc(-c2ccccc2)cc1)C(C)=O | 0% | 93% (active) | 67.1% | -27% | 95% (active) | 73.5% (active) | 21% | 92% (active) | 81.2% (active) | 1% | 85% (active) | 45.5% | 16% | 96% (active) | 66.9% | -27% | 94% (active) | 76.6% (active)
10 | CSc1ncnc2ncn(C3OC(CO)C(O)C3O)c12 (stereo not given) | -16% | -1% | 9.65% | -15% | -2% | 3.55% | -11% | 2% | 15.2% | 2% | -3% | 53% | -10% | -14% | -0.75% | -7% | -21% | 12.5%
